Screening results (PubChem BioAssay)
Rows were chosen to be rich in hits. Some 5.6% of all compounds tested hit in one or more screens of this group.
VP16 counter = counter-screen for ROR gamma inhibitors: Gal4-VP16 reporter; 310,000 tested, 3.5% active; Drosophila S2 Gal4-VP16 UAS-luciferase, luminescence, 20 h; Potency, µM (titrated, usually from 53.6 µM), actives largely listed as inhibitors;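 further: Gal4-VP16 expression switched on by copper sulfate through the metallothionein promoter; nearly all actives have a fitted effect of over 50% in size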
PKM2 act = increases activity of human pyruvate kinase M2 | AID 1631 | P14618 | Potency, µM (doses to about 57.5 µM), hits mostly activators | purified PKM2, Kinase-Glo ATP luminescence, activation; response scale: 0% is enzyme alone, no compound | 260,000 tested, 0.34% active; further: nearly all actives have a fitted effect of over 55% in size
Target sequence (P14618 whole entry, looked up): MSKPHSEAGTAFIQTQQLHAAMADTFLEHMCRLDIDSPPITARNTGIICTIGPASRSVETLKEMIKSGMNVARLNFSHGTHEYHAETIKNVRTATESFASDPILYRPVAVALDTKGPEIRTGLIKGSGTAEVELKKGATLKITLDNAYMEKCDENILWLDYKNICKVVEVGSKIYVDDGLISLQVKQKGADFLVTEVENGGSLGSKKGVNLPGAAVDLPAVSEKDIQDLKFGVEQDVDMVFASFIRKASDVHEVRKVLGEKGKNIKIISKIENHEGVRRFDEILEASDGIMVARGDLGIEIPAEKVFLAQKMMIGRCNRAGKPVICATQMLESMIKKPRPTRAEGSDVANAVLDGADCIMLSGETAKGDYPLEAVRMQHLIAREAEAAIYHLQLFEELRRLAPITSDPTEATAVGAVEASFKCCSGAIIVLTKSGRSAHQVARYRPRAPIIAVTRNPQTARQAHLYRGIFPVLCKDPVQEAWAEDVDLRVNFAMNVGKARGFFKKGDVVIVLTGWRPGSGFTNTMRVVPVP
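hPK-M2, >95% pure; 0.1 mM ADP / 0.5 mM PEP final; imidazole pH7.2 buffer w/ 7 mM MgCl2, 50 mM KCl; 1 h RT; Kinase-Glo lum. Intermediate enzyme activity for dual inhibitor/activator qHTS.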
Six1-Eya2 inh = inhibitors of human Six1/Eya2 interaction; Q15475+O00167; AlphaScreen GST-Six1/His-Eya2 binding, biochemical; stronger effect = lower value; activity change, % (concentration not given with the values); 360,000 tested, 0.56% active; AID 651725; in the data active means activity change below about -65%; inconclusive means mostly about -30% to -63%
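Six1/Eya2 binding was read as AlphaScreen signal after compounds were pinned into GST-Six1 plus His-tagged Eya2 (5X stock 250/500 nM) in pH 8.0 Tris/NaCl/TCEP buffer, beads added, then incubated 1 h, 37 C, dark.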
CtBP-E1A inh = blocks the CtBP interaction with E1A. activity change, % (concentration not given with the values). 340,000 tested, 0.49% active. AlphaScreen GST-E1A/His-CtBP binding, 1536-well; stronger effect = lower value; in the data active means activity change below about -65%; inconclusive means mostly about -30% to -63%
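Protein mix (5X: 125 nM each GST-E1A, His-CtBP) was incubated with pinned compound 2 h at 37 deg C in dark, in 50 mM Tris pH 8.0 buffer with 300 mM NaCl. Glutathione donor and nickel acceptor beads followed; AlphaScreen signal read after 1 h.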
RORg inh = ROR gamma (mouse) transcription inhibition; Drosophila S2 Gal4-RORgamma UAS-luciferase reporter, 20 h; Potency, µM (series often up to 53.6 µM), most hits filed as inhibitors; 310,000 tested, 5.4% active; further: nearly all actives have a fitted effect of over 60% in size
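A Gal4/UAS one-hybrid system in insect cells: metallothionein-promoter Gal4–ROR gamma fusion plus Photinus luciferase reporter. Copper sulfate 700 uM final, 20 hr ambient incubation, luminescent detection after 10 min with reagent.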
A number is an active result; – = inactive; ? = inconclusive; · = not tested or not shown; [ ] = dose if it differs, or a comment. Unless noted, the call rests on the fitted dose curve; in most records, active means well fitted curve in the direction sought with a large enough effect; inconclusive means small, poorly fitted or top-dose-only effect, or another doubt; inactive means no such curve, though single readings can be large; an effect the other way counts as inactive or inconclusive.

SMILES	VP16 counter	PKM2 act	Six1-Eya2 inh	CtBP-E1A inh	RORg inh
CCN(CC)S(=O)(=O)c1ccc(C(=O)OCC(=O)Nc2ccc(-c3nc4ccc(C)cc4s3)cc2)cc1	?	–	–	–	0.398µM
Cc1cccc(OCC(=O)NCc2ccccc2)c1	–	·	–	–	–
CC(c1ccccn1)N(Cc1ccco1)C(=S)Nc1cccc(F)c1 (stereo not drawn)	?	–	–	–	12.6µM
O=c1c(O)c(-c2ccccc2)oc2cc(O)cc(O)c12	–	·	–	–	–
c1ccc(CNc2nc3ccccc3n2CCN2CCOCC2)nc1	–	–	–	–	–
O=c1c2ccccc2[nH]c(=S)n1CCCN1CCN(c2ccccc2)CC1	10µM	·	–	–	7.9µM
Cc1cccc(NC(=O)CCN2CCCC(C)C2)c1 (stereo not drawn)	–	–[11.5 µM]	–	–	–
Cc1c(C(=O)Nc2ccc(N3CCOCC3)cc2)cccc1[N+](=O)[O-]	–	–	–	–	–
Cc1ccc(/C=C2\SC(=S)N(CCCC(=O)NC3CCCC3)C2=O)cc1	?	–	–	–	1.6µM
COc1ncccc1-c1ccc2nncn2c1	·	·	–	–	·
CCOc1ccc(NS(=O)(=O)c2ccc(C(=O)N(C)CCc3ccc(OC)c(OC)c3)cc2)cc1	7.1µM	–	–	–	?
CCOc1ccc(-n2cnc3scc(-c4ccc(OC)c(OC)c4)c3c2=O)cc1	–	–	–	–	–
CCC(CC)NC(=O)c1oc2ccccc2c1COc1ccccc1	28.2µM	–	–	–	?
CCCNC(=O)c1cc(S(=O)(=O)N2CCc3ccccc32)cn1C	14.1µM	–	–	–	?
CNC(=S)N/N=C/c1ccc(N(C)C)cc1	7.1µM	–	–	–	1.6µM
O=C(NC1CCCCC1)N1CCCCCC1	–	–	–	–	–
O=C(CCCc1nc(-c2ccccc2)no1)NCc1cccnc1	5.62µM	–	–	–	?
CCN1C[C@@H]2[C@@H]3C(=O)N(Cc4ccccc4)C(=O)[C@@H]3[C@](CC)(C(=O)OC)N2C1=NC	·	·	–	–	·
CCc1ccc(-c2cc(C(=O)Nn3cnnc3)c3ccccc3n2)cc1	0.63µM	–	–	–	0.89µM
NS(=O)(=O)c1ccc(CCNCc2cc(Br)ccc2OCc2ccccc2F)cc1	13µM	–	–	–	–
CCn1c(=S)[nH]c2nc3c(cc2c1=O)CCCC3	?	–	–	–	1.58µM
CC(NC(=O)Cc1ccc(NS(=O)(=O)c2cccc(C(F)(F)F)c2)cc1)c1ccccn1 (stereo not drawn)	–	–	–	–	–
C[C@H](NC(=O)c1nc[nH]c1C(=O)N[C@@H](C)C(=O)OCc1ccccc1)C(=O)OCc1ccccc1	?	–	–	–	13µM
CC(=O)C1=C(c2ccccc2)NC(=O)NC1c1ccc(O)c(Cl)c1 (stereo not drawn)	–	–	–	–	–
COc1ccc(-n2cc(-c3ccccc3)[nH]c2=S)cc1	3.55µM	–	–	–	2.24µM
SMILES	VP16 counter	PKM2 act	Six1-Eya2 inh	CtBP-E1A inh	RORg inh
COc1ccc(CNC(=S)Nc2ccc(OC)cc2)cc1	?	–	–	–	10µM
CCOc1ccc(OCCn2c(=S)[nH]c3ccccc32)cc1	5.01µM	–	–	·	5.01µM
CC1=CC(C)(C)NC(=S)N1c1cc(C)cc(C)c1	?	–	–	–	3.5µM
COc1ccccc1OCC(=O)N/N=C/C=C/c1ccc([N+](=O)[O-])o1	10µM	–	–	–	11.2µM
O=C(N/N=C/C=C\c1ccccc1[N+](=O)[O-])c1cc(-c2ccccc2)nc2ccccc12	2.8µM	–	–	–	1.6µM
COc1ccccc1OCC(=O)NNC(=S)NC(=O)c1ccco1	?	–	–	–	–
O=C(Nc1ncc(Cc2ccccc2Cl)s1)C1=NCCN1	3.16µM	–	–	–	3.98µM
CCOc1ccc(S(=O)(=O)Nc2ccc(C(=O)N3CCCC3)cc2)cc1	–	–	–	–	–
N#Cc1ccc(C(=O)CSc2n[nH]c(=O)n2Cc2ccco2)cc1	–	–	–	–	–
Cc1cc(C=C2C(=O)c3ccccc3C2=O)c(C)n1-c1ccc(C(=O)O)cc1	–	–	–	–	–
CCN(CC)c1ccc(/C=N/Nc2nc(C)cc(=O)[nH]2)c(O)c1	3.2µM	–	-92	-98	5µM
COc1cc(C(=O)ON=C2C3CC4CC(C3)CC2C4)cc(OC)c1OC	?	·	–	–	?
S=c1nc(C2CC2)n(-c2ccccc2)[nH]1	?	–	–	–	7.9µM
CCOC(=O)c1ccc(NC(=O)CCc2nc(-c3ccc(Cl)cc3)no2)cc1	–	–	–	–	–
COC(=O)c1cc(C(=O)c2cccc(Cl)c2Cl)cn1C	–	25µM	–	–	–
Oc1[nH]c2ccc(Br)cc2c1N=NC(=S)NCC1CCCO1 (stereo not drawn)	?	–	–	–	1.4µM
O=C1C=C(NCc2ccccc2)CCC1	–	–	–	–	–
O=C1C=CC(O)(c2cc(=O)c3c(O)cc(O)cc3o2)C=C1	2.8µM	–	–	–	3.2µM
Cc1ccc(OCc2nnc(SCC(=O)c3ccccc3)n2-c2ccccc2)cc1	?	–	–	–	?
CCOc1ccc(/C=C/C(=O)c2cc(Br)ccc(=O)c2O)cc1	22µM	–	–	–	?
CC1CC(C)(C)NC(=S)N1CCCC(=O)NCCc1ccc(Cl)cc1 (stereo not drawn)	?	·	–	–	12.6µM
C=CCNC(=O)C1CC2Cn3c(nc4cc(Cl)c(Cl)cc43)C2N1C (stereo not drawn)	·	·	–	–	·
Cc1ccc(S(=O)(=O)NC(=O)C2(C)CCN2C(=O)Cc2ccc(Cl)cc2Cl)nc1 (stereo not drawn)	·	·	–	–	·
O=C(Nc1nnc(COc2ccc(Cl)cc2)s1)c1ccc([N+](=O)[O-])cc1	–	–	–	–	–
O=C(NNC(=O)c1ccccc1OCc1ccccc1Cl)c1csc(N2CCOCC2)n1	?	–	–	–	13µM
SMILES	VP16 counter	PKM2 act	Six1-Eya2 inh	CtBP-E1A inh	RORg inh
CCOC(=O)c1ccc([N+](=O)[O-])c(CS(=O)(=O)c2ccc(Cl)cc2)c1	–	·	–	·	–
CC/C(=N\NC(=S)NC(C)C)c1ccc(OC)c(OC)c1	10µM	·	–	?	4.5µM
Cc1ccc(OCCn2c(=S)[nH]c3ccccc32)c(C(C)C)c1	3.98µM	–[11.5 µM]	–	–	3.55µM
CC(=O)Nc1ccc(S(=O)(=O)N2CCN(CC3CC4C=CC3C4)CC2)cc1 (stereo not drawn)	–	–	–	·	–
COc1ccc(Br)cc1/C=C/C(=O)c1ccc(NC(C)=O)cc1	10µM	–	–	–	5.01µM
O=C(CSc1n[nH]c(-c2ccccn2)n1)Nc1ccc(Cl)cc1	0.1µM	·	-90.8	-92.4	2.51µM
CC1CC(C)(C)NC(=S)N1CCC(=O)N1CCc2ccccc21 (stereo not drawn)	?	·	–	–	6.31µM
CC(NC(=O)Cc1ccc(F)cc1)c1ccc(F)cc1 (stereo not drawn)	–	–	–	·	?
Oc1ccccc1C=NCCN1CCN(CCN=Cc2ccccc2O)C1c1ccccc1O (stereo not drawn)	·	·	-85.8	-98.5	·
CCCCn1nc(C(=O)Nc2nc3c(s2)CCCC3)c2ccccc2c1=O	?	–	–	·	11µM
Cc1ccc(-n2ncc(Br)c(Br)c2=O)cc1	2.8µM	–	–	–	5µM
